Experiments:
Experiment in all cases: SPOT peptide array binding signal intensity (averaged, normalized) (arbitrary units (background-subtracted, floor 0; scale differs between SH3 domains)); higher = stronger binding of the SH3 domain to the peptide
[1] = molecular target: AgAbp1
Method in brief: (§1)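 GST-fused SH3 domains from four yeast species were expressed in E. coli BL21(DE3), purified on glutathione Sepharose and incubated at 10 μg/ml overnight at 4°C in TBS-based blocking buffer on cellulose membranes carrying synthetic 15-mer peptides, with cysteines replaced by serines. Bound protein was detected with anti-GST antibody, an HRP anti-mouse secondary and luminol, then imaged and quantified with Genespotter. Binding signal is the normalized, background-subtracted spot intensity averaged over replicates, in arbitrary units that differ between domains.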

[2] = molecular target: AgBbc1
Method in brief: as §1

[3] = molecular target: AgBem1-D1
Method in brief: as §1

[4] = molecular target: AgBzz1-D1
Method in brief: as §1

[5] = molecular target: AgBzz1-D2
Method in brief: as §1

[6] = molecular target: AgCyk3
Method in brief: as §1

[7] = molecular target: AgFus1
Method in brief: as §1

[8] = molecular target: AgHof1
Method in brief: as §1

[9] = molecular target: AgHse1
Method in brief: as §1

[10] = molecular target: AgLsb1
Method in brief: as §1

[11] = molecular target: AgLsb4
Method in brief: as §1

[12] = molecular target: AgMyo5
Method in brief: as §1

[13] = molecular target: AgNbp2
Method in brief: as §1

[14] = molecular target: AgRvs167
Method in brief: as §1

[15] = molecular target: AgSho1
Method in brief: as §1

[16] = molecular target: AgSla1-D1-D2
Method in brief: as §1

[17] = molecular target: AgSla1-D3
Method in brief: as §1

[18] = molecular target: CaAbp1-D1
Method in brief: as §1

[19] = molecular target: CaAbp1-D2
Method in brief: as §1

[20] = molecular target: CaBbc1
Method in brief: as §1

[21] = molecular target: CaBem1-D1
Method in brief: as §1

[22] = molecular target: CaBzz1-D1
Method in brief: as §1

[23] = molecular target: CaBzz1-D2
Method in brief: as §1

[24] = molecular target: CaCyk3
Method in brief: as §1

[25] = molecular target: CaFus1
Method in brief: as §1

[26] = molecular target: CaHof1
Method in brief: as §1

[27] = molecular target: CaHse1
Method in brief: as §1

[28] = molecular target: CaLsb1
Method in brief: as §1

[29] = molecular target: CaLsb4
Method in brief: as §1

[30] = molecular target: CaMyo5
Method in brief: as §1

[31] = molecular target: CaNbp2
Method in brief: as §1

[32] = molecular target: CaRvs167
Method in brief: as §1

[33] = molecular target: CaRvs167-3
Method in brief: as §1

[34] = molecular target: CaSho1
Method in brief: as §1

[35] = molecular target: CaSla1-D1-D2
Method in brief: as §1

[36] = molecular target: CaSla1-D3
Method in brief: as §1

[37] = molecular target: ScAbp1
Method in brief: as §1

[38] = molecular target: ScBbc1
Method in brief: as §1

[39] = molecular target: ScBem1-D1
Method in brief: as §1

[40] = molecular target: ScBzz1-D1
Method in brief: as §1

[41] = molecular target: ScBzz1-D2
Method in brief: as §1

[42] = molecular target: ScCyk3
Method in brief: as §1

[43] = molecular target: ScFus1
Method in brief: as §1

[44] = molecular target: ScHof1
Method in brief: as §1

[45] = molecular target: ScHse1
Method in brief: as §1

[46] = molecular target: ScLsb1
Method in brief: as §1

[47] = molecular target: ScLsb2
Method in brief: as §1

[48] = molecular target: ScLsb3
Method in brief: as §1

[49] = molecular target: ScLsb4
Method in brief: as §1

[50] = molecular target: ScMyo3
Method in brief: as §1

[51] = molecular target: ScMyo5
Method in brief: as §1

[52] = molecular target: ScNbp2
Method in brief: as §1

[53] = molecular target: ScPex13
Method in brief: as §1

[54] = molecular target: ScRvs167
Method in brief: as §1

[55] = molecular target: ScSho1
Method in brief: as §1

[56] = molecular target: ScSla1-D1-D2
Method in brief: as §1

[57] = molecular target: ScSla1-D3
Method in brief: as §1

[58] = molecular target: SpAbp1-D1
Method in brief: as §1

[59] = molecular target: SpBbc1
Method in brief: as §1

[60] = molecular target: SpBzz1-D1
Method in brief: as §1

[61] = molecular target: SpBzz1-D2
Method in brief: as §1

[62] = molecular target: SpCyk3
Method in brief: as §1

[63] = molecular target: SpHof1
Method in brief: as §1

[64] = molecular target: SpHof1-2
Method in brief: as §1

[65] = molecular target: SpHof1-3
Method in brief: as §1

[66] = molecular target: SpHse1
Method in brief: as §1

[67] = molecular target: SpLsb1
Method in brief: as §1

[68] = molecular target: SpLsb4
Method in brief: as §1

[69] = molecular target: SpMyo1
Method in brief: as §1

[70] = molecular target: SpNbp2
Method in brief: as §1

[71] = molecular target: SpPex13
Method in brief: as §1

[72] = molecular target: SpRvs167
Method in brief: as §1

[73] = molecular target: SpSla1-D1-D2
Method in brief: as §1

[74] = molecular target: SpSla1-D3
Method in brief: as §1

Measured: SPOT peptide array binding signal intensity

B1: unnamed (peptide)
chain: KTITLEVESSDTIDN
3: [11]
2: [16]
15: [43]
1: [37] | [44] | [59]
1.5: [14]
8: [40]
2.5: [33]
0.5: [1] | [28]
10.2: [57]
≤ 0: all other assays above

B2: unnamed (peptide)
chain: TTAPALPSLPPPPLL
3050: [12]
22: [4]
0.5: [1] | [28]
1950: [30]
3: [17] | [20]
0.667: [14]
5.75: [27]
1690: [8]
25: [5]
≤ 0: [2] | [3] | [6] | [7] | [9] | [10] | [11] | [13] | [15] | [16] | [21] | [23] | [24] | [25] | [29]
5: [18]
873: [26]
21: [19]
3.5: [22]
